Assay outcomes as filed in PubChem.
An excerpt weighted towards active compounds, which were near 3.5% of everything screened.
BoNT A protease – blocks Botulinum neurotoxin A light chain protease | inhibition, % at 10 µM | 360,000 tested, 0.17% active | multiplex microsphere protease substrate cleavage, flow cytometry | AID 588499
Anthrax LF inh2 – anthrax lethal factor protease inhibition; P15917; multiplex microsphere protease cleavage assay, LF; inhibition, % at 10 µM; 360,000 tested, 0.12% active; AID 588501
BoNT-F LC inh – BoNT F light chain protease inhibition; 360,000 tested, 0.22% active; inhibition, % at 10 µM; Multiplex microsphere protease cleavage assay, flow cytometry; in the data active means inhibition above about 35%, passing the limit was not always enough; inconclusive means no clear call, values can overlap the other calls
Bead autofluor – counter-screen for toxin protease inhibitors: compound fluorescence. fluorescence intensity (concentration not given with the values). compound autofluorescence counterscreen, microsphere flow cytometry; stronger effect = higher value. 360,000 tested, 3.1% active; in the data active means fluorescence intensity above about 16000; inconclusive means no clear call, values can overlap the other calls
3CLpro inhibitor – SARS-CoV 3CLpro protease inhibition. P0C6X7. recombinant SARS-CoV 3CLpro, quenched FRET peptide cleavage. inhibition, % at 6 µM. 290,000 tested, 0.14% active; in the data active means inhibition above about 12%
Each line names hits and unclear results; the compound was inactive in the other large screens. Unless noted, no stated cut-off is given here; in the data, active means inhibition above about 30%; inconclusive means no clear call, values can overlap the other calls; inactive means below that.

CCOC(=O)C1=C(c2ccccc2)Nc2ncnn2C1c1ccccn1 (configuration not stated)	none
COc1ccc(S(=O)(=O)c2ccc(OCC3CO3)cc2)cc1 (configuration not stated)	none
CC1(C)OC(=O)C(=NNc2ccc(Cl)cc2)C(=O)O1	Bead autofluor 22457
O=[N+]([O-])c1cccc(C(=Nc2cccc(Cl)c2)NO)c1	none
CSc1ccccc1NC(=O)c1c(C)noc1C	Bead autofluor 22017
COc1ccc(C)cc1-n1nnnc1SC/C(O)=C(\C#N)c1nc2ccccc2[nH]1	Bead autofluor 21719
O=C(/C=C/c1ccccc1)Nc1ccc(CN2CCOCC2)cc1	none
Cc1c(C(=O)NCC2COc3ccccc3O2)oc2ccc(S(=O)(=O)N(C)C3CCCCC3)cc12 (configuration not stated)	none
CCOc1ccccc1NC(=O)c1c(Br)cnn1C	none
Cc1ccc(S(=O)(=O)N2[C@@H](c3ccc(Br)cc3)C(C(=O)O)=CC[C@H]2c2ccc3c(c2)OCO3)cc1	none (no result: 3CLpro inhibitor)
CCN1C(=O)/C(=C2\SC(=S)N(c3c(C)n(C)n(-c4ccccc4)c3=O)C2=O)c2ccccc21	BoNT A protease inconclusive, Bead autofluor 20899
O=C(/C=C/c1ccco1)N1CCC(Cc2ccccc2)CC1	none
COc1ccc(CC(=O)N2CCc3ccccc32)cc1	none
CCOC(=O)Cc1csc(NC(=O)c2cccc(OC)c2)n1	BoNT-F LC inh inconclusive
O=C(c1ccccc1)c1cn(CC(=O)N2CCCc3ccccc32)c2ccccc12	none
CCn1nc(NS(=O)(=O)c2ccc(F)cc2)c2cc3cccc(C)c3nc21	none
CCCSc1nc(NCc2ccco2)c2c3c(sc2n1)COC(C)(C)C3	Bead autofluor 17467
Cc1cc(C)c(C(=O)N2CCCC(N3CCN(c4ccc(F)cc4)CC3)C2)o1 (configuration not stated)	none
CCc1nc(SCC(=O)c2ccc3c(c2)OCCO3)c2ccccc2n1	Bead autofluor 22675
CC1(C)NC(=O)N(CC(O)COc2ccccc2C(=O)Nc2ccccc2)C1=O (configuration not stated)	Bead autofluor 23718
Cc1ccc(-n2nc3c([n+]2[O-])CCc2c-3no[n+]2[O-])cc1	Bead autofluor 21683
CCOC(=O)c1[nH]c(C)c(C(=O)C(C)C)c1C	Bead autofluor 16910
CCOC(=O)c1cnc2c(N=Nc3ccccc3)c(N)nn2c1N	none
O=C(NC1CCCc2ccccc21)c1cc(S(=O)(=O)N2CCOCC2)ccc1F (configuration not stated)	none
CC(C)CC(NC(=O)C(NC(=O)OC(C)(C)C)C(C)C)C(N)=O (configuration not stated)	none
COc1ccc(CN2C(=O)CCC2(C)C(=O)NCc2cccnc2)c(OC)c1 (configuration not stated)	BoNT A protease inconclusive, Bead autofluor 22905
O=C1CC(N(C(=O)c2ccco2)c2ccc(F)cc2)C(=O)N1c1ccc(F)cc1 (configuration not stated)	BoNT A protease inconclusive, Bead autofluor 19184
CCOC(=O)C1=C(C)N=c2s/c(=C/c3ccc(OCC(=O)O)c(OC)c3)c(=O)n2C1c1ccc(Cl)cc1 (configuration not stated)	BoNT-F LC inh inconclusive (no result: 3CLpro inhibitor)
CC(=NCCO)c1c(O)n(C)c(=O)n(C)c1=O	none
CCS(=O)(=O)N1Cc2cc(C(=O)NCCOC)nc(-c3cccc(-c4ccncc4)c3)c2[C@@H]1CCO	none (no result: 3CLpro inhibitor)
COc1ccc(NC(=S)Nc2nc(CC(=O)Nc3ccccc3OC)cs2)cc1	none
CCOC(=O)c1ccc(CNC(=O)CSc2nc(NC(=O)c3ccccc3)c3c(C)c(C)oc3n2)cc1	none
C=C(C)CSC1=C(C#N)C(c2ccccc2Cl)CC(=O)N1 (configuration not stated)	Bead autofluor 23035
NS(=O)(=O)c1ccc(NC(=O)CN2C(=O)CCC2=O)cc1	none
COc1cccc(-c2ccc(=O)n(CC(=O)Nc3cc4c(cc3NC(C)=O)OCCO4)n2)c1	BoNT A protease inconclusive, Bead autofluor 21027
COc1ccc(/C=C/C(=O)N2CCC(c3ccccc3)C2)cc1 (configuration not stated)	none
O=C(NCCO)c1cccc(Nc2nc(-c3ccccc3)c3cc(Cl)ccc3n2)c1	Bead autofluor 20185
Nn1c(SCc2ccc(F)cc2)nnc1-c1ccncc1	Anthrax LF inh2 inconclusive, BoNT-F LC inh 55
COc1cc(NC(=O)C2CC(c3cccc(OC)c3OC)=NO2)cc(OC)c1OC (configuration not stated)	Bead autofluor 22158
COCCCNC(=O)c1ccc(N2CCCC2)c(NS(=O)(=O)c2ccc(C)cc2)c1	Bead autofluor 24938
O=C(COC(=O)/C=C/c1ccc(F)cc1)NCc1ccco1	none
Cc1nc(NC(=O)COc2ccccc2)sc1C(=O)Nc1cccc(Cl)c1	BoNT A protease inconclusive, Bead autofluor 24209
CCCC1COC(Cn2cncn2)(c2ccc(Cl)cc2Cl)O1 (configuration not stated)	none
COc1cccc(/C=N/NC(=O)CC2C(=O)NN=C2C)c1O (configuration not stated)	Bead autofluor 20430
CCOC(=O)CNC(=O)COc1ccc(Cl)cc1Br	Bead autofluor 23269
COc1ccc2c(c1)[nH]c1c(N3CCN(Cc4ccc5c(c4)OCO5)CC3)ncnc12	Bead autofluor 23865
Cc1ccc(-c2cc(C(=O)Nc3cccc(S(=O)(=O)N(C)C)c3)c3ccccc3n2)o1	none
COc1ccccc1/C=C\C=N\n1c(-c2ccc(Cl)cc2Cl)n[nH]c1=S	none
CC1(C)CC(=O)C(C=NCC(O)c2ccccc2)=C(O)C1 (configuration not stated)	Bead autofluor 20941
CCN(CC)S(=O)(=O)c1ccc(F)cc1	BoNT A protease inconclusive, Bead autofluor 17034
O=C(Nc1ccc(Cl)cc1)N1CCC(c2nc(-c3cccs3)no2)CC1	BoNT A protease inconclusive, Bead autofluor 24323
CCC(=O)Nc1cccc(NC(=O)CSc2nnnn2C)c1	Bead autofluor 16778
COC(=O)c1ccc(NC(=O)CSCC(=O)OCC(=O)c2ccc(Br)cc2)cc1	none
CC(C)=C(C#N)c1nc2ccccc2s1	none
Cc1cc(Nc2ccccc2)nc(-c2ccccc2O)n1	none
CCCN(CCC)C(=O)Nc1cc(Cl)ccc1OC	none
COC(=O)c1ccc(NC(=O)CCc2c(C)nc3ncnn3c2C)cc1	Bead autofluor 22498
CCCC1(c2ccccc2)NC(=O)N(CC(=O)c2[nH]c(C)c(C(=O)OCC)c2C)C1=O (configuration not stated)	none
CC(Oc1ccccc1)c1ccnc2nc(/N=C/N(C)C)nn12 (configuration not stated)	BoNT A protease inconclusive, Bead autofluor 21790
Cc1ccc(-n2ncc3c(N4CCC(C(N)=O)CC4)ncnc32)c(C)c1	Bead autofluor 23419
